Measured values as given in publication PMC7862700, “An all-to-all approach to the identification of sequence-specific readers for epigenetic DNA modifications on cytosine”.

Columns and labels:
Test in all cases: DAPPL (digital affinity profiling via proximity ligation, sequencing); 10 mM Tris-HCl pH 7.5, 50 mM NaCl, 1 mM DTT, 4% glycerol, room temperature, 30 min; GST-TFs on glutathione beads, 16-mer random dsDNA library, 0.1% formaldehyde crosslink after washing; high values mean tight binding
FLI1 = molecular target: T1, FLI1 (Homo sapiens, UniProt Q01543 1-452); conditions: protein: recombinant; tags: N-terminal GST; dsDNA, one strand shown
T1 sequence: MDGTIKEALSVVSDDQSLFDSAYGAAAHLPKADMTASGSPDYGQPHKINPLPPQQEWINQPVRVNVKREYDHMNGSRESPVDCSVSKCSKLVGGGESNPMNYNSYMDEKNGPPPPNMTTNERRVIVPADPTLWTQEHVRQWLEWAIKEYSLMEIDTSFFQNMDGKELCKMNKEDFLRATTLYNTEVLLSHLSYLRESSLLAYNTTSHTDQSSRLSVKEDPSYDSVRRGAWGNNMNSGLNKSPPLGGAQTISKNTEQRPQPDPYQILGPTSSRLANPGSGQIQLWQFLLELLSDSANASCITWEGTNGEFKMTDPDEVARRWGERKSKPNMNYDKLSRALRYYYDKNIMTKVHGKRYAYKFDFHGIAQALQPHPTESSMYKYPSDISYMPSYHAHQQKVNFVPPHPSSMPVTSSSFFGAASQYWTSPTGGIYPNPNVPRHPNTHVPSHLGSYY
Method in brief: (§1)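 GST fusions of human transcription factors were expressed in yeast and captured with glutathione beads. Once given DNA barcodes and pooled alongside a tag-only sample, they were incubated for 30 min at room temperature with 200 nmole of a random double-stranded 16-mer DNA library in Tris/NaCl/DTT/glycerol buffer, then washed, crosslinked (0.1% formaldehyde), proximity-ligated, PCR-amplified and sequenced on an Illumina NextSeq500. The binding signal of each hexamer is its read frequency for a factor divided by its frequency for the tag-only sample.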

ELK1 = molecular target: T2, ELK1 (Homo sapiens, UniProt P19419 1-428); conditions: protein: recombinant; tags: N-terminal GST; dsDNA, one strand shown
T2 sequence: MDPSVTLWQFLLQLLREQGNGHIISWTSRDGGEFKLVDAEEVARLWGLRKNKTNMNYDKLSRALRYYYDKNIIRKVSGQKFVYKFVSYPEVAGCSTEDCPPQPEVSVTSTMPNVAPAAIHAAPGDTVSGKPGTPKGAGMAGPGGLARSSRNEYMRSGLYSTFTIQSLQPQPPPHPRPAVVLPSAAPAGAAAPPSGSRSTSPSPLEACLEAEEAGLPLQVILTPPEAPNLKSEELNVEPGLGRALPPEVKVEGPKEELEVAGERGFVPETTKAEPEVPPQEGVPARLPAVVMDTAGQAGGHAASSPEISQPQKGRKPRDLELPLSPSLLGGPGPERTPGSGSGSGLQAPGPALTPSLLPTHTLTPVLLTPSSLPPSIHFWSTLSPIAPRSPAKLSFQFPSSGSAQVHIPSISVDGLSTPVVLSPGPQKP
Method in brief: as §1

GABPA = molecular target: T3, GABPA (Homo sapiens, UniProt Q06546 1-454); conditions: protein: recombinant; tags: N-terminal GST; dsDNA, one strand shown
T3 sequence: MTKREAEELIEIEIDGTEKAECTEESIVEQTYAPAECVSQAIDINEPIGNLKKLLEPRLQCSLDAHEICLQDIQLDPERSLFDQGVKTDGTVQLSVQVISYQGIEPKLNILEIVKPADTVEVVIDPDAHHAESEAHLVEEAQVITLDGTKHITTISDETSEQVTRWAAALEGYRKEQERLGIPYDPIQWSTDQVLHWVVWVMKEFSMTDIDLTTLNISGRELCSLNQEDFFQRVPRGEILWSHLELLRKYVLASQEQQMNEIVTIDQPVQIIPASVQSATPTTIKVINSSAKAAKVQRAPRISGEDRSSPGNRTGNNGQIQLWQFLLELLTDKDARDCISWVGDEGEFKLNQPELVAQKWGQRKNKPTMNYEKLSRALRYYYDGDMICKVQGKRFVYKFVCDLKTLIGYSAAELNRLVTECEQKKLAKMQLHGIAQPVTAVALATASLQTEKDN
Method in brief: as §1

ERG = molecular target: T4, ERG (Homo sapiens, UniProt P11308 1-479); conditions: protein: recombinant; tags: N-terminal GST; dsDNA, one strand shown
T4 sequence: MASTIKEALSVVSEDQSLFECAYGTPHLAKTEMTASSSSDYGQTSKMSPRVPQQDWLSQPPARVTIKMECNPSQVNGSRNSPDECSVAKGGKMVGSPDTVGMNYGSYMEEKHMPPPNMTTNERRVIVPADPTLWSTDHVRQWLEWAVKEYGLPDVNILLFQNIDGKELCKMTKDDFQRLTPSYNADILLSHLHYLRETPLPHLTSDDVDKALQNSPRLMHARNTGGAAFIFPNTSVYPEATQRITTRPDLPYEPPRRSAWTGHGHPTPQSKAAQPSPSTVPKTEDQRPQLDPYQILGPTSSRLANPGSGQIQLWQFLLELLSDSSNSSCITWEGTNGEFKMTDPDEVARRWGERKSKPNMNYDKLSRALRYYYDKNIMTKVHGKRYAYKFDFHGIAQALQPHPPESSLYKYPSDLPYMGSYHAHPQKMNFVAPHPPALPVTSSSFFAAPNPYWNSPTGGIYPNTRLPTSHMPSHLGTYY
Method in brief: as §1

ELF1 = ELF1 (Homo sapiens, UniProt P32519 1-619); conditions: protein: recombinant; tags: N-terminal GST; dsDNA, one strand shown
Method in brief: as §1

EHF = molecular target: T5, EHF (Homo sapiens, UniProt Q9NZC4 1-300); conditions: protein: recombinant; tags: N-terminal GST; dsDNA, one strand shown
T5 sequence: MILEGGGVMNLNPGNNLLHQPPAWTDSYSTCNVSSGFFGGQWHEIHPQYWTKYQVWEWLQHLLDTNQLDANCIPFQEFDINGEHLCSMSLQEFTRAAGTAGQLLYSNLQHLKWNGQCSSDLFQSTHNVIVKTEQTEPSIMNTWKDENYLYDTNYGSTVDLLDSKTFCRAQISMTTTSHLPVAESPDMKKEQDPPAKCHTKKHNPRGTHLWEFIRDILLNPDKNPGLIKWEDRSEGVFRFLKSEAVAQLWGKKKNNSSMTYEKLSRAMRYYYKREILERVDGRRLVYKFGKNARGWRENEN
Method in brief: as §1

SPI1 = SPI1 (Homo sapiens, UniProt P17947 1-270); conditions: protein: recombinant; tags: N-terminal GST; dsDNA, one strand shown
Method in brief: as §1

SPIB = SPIB (Homo sapiens, UniProt Q01892 1-262); conditions: protein: recombinant; tags: N-terminal GST; dsDNA, one strand shown
Method in brief: as §1

ELK3 = molecular target: T6, ELK3 (Homo sapiens, UniProt P41970 1-407); conditions: protein: recombinant; tags: N-terminal GST; dsDNA, one strand shown
T6 sequence: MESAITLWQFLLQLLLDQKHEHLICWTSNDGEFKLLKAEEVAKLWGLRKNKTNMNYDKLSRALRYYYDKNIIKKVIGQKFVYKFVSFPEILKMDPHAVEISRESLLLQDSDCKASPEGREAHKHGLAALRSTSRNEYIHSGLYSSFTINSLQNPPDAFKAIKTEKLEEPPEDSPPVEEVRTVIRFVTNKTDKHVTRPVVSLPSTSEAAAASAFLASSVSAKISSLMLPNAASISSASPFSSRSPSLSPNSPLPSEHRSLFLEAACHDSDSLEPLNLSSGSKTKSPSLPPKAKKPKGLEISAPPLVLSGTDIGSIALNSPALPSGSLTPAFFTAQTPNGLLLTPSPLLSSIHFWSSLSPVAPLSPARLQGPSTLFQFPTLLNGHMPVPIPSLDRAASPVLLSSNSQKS
Method in brief: as §1

FEV = molecular target: T7, FEV (Homo sapiens, UniProt Q99581 1-238); conditions: protein: recombinant; tags: N-terminal GST; dsDNA, one strand shown
T7 sequence: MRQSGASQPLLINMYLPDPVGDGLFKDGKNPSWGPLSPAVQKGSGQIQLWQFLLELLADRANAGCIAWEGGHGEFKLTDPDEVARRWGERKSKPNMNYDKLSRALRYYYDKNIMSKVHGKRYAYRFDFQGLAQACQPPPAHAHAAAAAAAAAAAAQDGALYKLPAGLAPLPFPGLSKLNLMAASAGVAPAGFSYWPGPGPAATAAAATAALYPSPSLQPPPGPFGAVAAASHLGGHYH
Method in brief: as §1

ETV5 = ETV5 (Homo sapiens, UniProt P41161 1-510); conditions: protein: recombinant; tags: N-terminal GST; dsDNA, one strand shown
Method in brief: as §1

HSF1 = HSF1 (Homo sapiens, UniProt Q00613 1-529); conditions: protein: recombinant; tags: N-terminal GST; chain copies: 3; dsDNA, one strand shown
Method in brief: as §1

SPIC = molecular target: T8, SPIC (Homo sapiens, UniProt Q8N5J4 1-248); conditions: protein: recombinant; tags: N-terminal GST; dsDNA, one strand shown
T8 sequence: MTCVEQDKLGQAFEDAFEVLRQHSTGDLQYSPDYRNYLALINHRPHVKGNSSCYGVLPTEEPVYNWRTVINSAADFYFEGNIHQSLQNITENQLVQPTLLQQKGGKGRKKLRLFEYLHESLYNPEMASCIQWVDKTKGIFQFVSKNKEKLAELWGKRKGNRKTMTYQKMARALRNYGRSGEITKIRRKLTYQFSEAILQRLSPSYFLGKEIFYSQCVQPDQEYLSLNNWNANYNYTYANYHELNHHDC
Method in brief: as §1

ELF4 = ELF4 (Homo sapiens, UniProt Q99607 1-663); conditions: protein: recombinant; tags: N-terminal GST; dsDNA, one strand shown
Method in brief: as §1

ELK4 = molecular target: T9, ELK4 (Homo sapiens, UniProt P28324-2 1-405); conditions: protein: recombinant; tags: N-terminal GST; dsDNA, one strand shown
T9 sequence: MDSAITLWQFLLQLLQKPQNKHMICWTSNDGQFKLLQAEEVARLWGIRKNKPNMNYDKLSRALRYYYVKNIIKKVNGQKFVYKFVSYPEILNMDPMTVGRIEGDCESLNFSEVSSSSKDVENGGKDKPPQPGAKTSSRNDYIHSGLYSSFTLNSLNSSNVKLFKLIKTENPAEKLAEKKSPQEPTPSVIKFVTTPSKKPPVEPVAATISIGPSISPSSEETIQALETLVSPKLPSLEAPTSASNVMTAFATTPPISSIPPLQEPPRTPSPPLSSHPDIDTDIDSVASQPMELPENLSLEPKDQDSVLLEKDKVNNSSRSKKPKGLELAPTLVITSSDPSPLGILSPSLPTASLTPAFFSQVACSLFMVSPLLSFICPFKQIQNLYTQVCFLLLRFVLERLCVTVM
Method in brief: as §1

ETV2 = molecular target: T10, ETV2 (Homo sapiens, UniProt O00321 1-342); conditions: protein: recombinant; tags: N-terminal GST; dsDNA, one strand shown
T10 sequence: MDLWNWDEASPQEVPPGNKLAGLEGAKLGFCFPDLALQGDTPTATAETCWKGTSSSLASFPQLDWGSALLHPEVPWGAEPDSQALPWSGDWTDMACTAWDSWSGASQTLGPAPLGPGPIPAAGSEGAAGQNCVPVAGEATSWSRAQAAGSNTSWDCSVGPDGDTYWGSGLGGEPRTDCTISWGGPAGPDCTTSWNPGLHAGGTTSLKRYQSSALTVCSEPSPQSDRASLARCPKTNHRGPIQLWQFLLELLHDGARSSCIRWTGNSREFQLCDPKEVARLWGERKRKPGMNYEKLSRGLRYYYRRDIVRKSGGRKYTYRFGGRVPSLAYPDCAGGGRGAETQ
Method in brief: as §1

ELF3 = molecular target: T11, ELF3 (Homo sapiens, UniProt P78545 1-371); conditions: protein: recombinant; tags: N-terminal GST; dsDNA, one strand shown
T11 sequence: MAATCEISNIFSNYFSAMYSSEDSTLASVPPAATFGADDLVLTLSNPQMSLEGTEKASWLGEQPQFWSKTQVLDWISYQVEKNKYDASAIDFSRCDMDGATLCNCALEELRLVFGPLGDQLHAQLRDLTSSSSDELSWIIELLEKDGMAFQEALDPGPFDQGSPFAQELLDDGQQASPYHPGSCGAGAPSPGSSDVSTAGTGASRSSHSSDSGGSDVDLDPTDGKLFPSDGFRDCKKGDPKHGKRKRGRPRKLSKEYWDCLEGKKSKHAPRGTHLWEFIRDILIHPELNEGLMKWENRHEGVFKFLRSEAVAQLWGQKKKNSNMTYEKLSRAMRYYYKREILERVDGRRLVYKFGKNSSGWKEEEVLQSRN
Method in brief: as §1

CRX = CRX (Homo sapiens, UniProt O43186 1-299); conditions: protein: recombinant; tags: N-terminal GST; dsDNA, one strand shown
Method in brief: as §1

ETV1 = ETV1 (Homo sapiens, UniProt P50549 1-477); conditions: protein: recombinant; tags: N-terminal GST; dsDNA, one strand shown
Method in brief: as §1

Chain of CRX (O43186 whole entry): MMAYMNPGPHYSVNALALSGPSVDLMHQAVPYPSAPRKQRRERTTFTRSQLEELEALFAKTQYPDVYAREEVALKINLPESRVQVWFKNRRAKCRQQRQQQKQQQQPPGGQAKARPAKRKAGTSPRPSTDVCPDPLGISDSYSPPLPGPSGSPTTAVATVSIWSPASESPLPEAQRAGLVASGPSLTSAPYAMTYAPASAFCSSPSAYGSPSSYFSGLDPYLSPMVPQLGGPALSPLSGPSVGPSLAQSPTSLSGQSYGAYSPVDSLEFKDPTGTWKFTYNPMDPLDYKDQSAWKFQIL
Chain of HSF1 (Q00613 whole entry): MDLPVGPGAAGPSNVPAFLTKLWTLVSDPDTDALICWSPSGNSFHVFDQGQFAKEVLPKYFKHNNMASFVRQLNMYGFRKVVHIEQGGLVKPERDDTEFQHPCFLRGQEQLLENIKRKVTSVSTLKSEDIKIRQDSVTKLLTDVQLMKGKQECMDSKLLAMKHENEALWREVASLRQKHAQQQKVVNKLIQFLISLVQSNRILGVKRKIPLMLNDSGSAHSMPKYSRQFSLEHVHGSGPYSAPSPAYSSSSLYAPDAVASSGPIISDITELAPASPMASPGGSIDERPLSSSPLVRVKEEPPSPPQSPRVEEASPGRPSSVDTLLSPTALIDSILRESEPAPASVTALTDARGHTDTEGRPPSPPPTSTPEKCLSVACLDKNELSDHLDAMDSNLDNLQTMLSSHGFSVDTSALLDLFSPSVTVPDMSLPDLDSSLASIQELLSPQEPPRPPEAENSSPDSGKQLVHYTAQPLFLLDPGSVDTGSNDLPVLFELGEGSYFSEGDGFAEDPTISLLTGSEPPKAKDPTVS
Chain of SPIB (Q01892 whole entry): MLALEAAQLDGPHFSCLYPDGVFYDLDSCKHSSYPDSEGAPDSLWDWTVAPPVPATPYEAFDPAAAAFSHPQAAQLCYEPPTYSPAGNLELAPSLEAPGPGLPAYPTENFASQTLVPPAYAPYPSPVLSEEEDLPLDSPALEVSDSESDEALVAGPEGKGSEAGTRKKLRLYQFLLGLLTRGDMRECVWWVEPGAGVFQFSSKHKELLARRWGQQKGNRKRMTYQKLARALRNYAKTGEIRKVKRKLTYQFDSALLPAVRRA
Chain of ETV1 (P50549 whole entry): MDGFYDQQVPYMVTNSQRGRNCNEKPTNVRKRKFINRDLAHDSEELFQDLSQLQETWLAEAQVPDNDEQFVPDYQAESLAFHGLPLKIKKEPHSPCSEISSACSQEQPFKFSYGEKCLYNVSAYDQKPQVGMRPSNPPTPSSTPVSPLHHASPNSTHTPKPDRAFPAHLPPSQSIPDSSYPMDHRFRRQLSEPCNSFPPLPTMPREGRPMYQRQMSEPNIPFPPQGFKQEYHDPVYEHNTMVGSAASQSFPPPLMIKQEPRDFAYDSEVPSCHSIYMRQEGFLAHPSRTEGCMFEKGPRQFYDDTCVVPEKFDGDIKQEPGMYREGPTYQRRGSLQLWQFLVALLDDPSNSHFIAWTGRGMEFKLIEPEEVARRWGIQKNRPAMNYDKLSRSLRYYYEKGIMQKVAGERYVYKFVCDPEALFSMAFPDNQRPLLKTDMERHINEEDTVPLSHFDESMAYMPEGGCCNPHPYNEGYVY
Chain of ELF1 (P32519 whole entry): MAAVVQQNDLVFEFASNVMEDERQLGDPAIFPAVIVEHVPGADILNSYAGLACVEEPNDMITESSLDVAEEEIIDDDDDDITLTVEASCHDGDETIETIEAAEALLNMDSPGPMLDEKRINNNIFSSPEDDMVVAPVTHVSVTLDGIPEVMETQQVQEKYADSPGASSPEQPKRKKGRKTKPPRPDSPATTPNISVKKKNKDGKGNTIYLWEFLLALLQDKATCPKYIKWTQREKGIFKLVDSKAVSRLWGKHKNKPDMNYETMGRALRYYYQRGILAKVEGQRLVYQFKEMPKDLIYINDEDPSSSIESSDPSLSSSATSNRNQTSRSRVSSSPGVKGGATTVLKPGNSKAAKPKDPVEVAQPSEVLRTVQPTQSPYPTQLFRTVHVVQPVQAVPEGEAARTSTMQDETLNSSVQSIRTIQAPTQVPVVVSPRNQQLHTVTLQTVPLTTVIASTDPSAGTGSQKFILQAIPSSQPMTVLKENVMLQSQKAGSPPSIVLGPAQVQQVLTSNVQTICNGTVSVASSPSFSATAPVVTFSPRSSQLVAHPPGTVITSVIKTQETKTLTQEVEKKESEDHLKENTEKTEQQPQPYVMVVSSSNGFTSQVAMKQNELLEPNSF
Chain of ELF4 (Q99607 whole entry): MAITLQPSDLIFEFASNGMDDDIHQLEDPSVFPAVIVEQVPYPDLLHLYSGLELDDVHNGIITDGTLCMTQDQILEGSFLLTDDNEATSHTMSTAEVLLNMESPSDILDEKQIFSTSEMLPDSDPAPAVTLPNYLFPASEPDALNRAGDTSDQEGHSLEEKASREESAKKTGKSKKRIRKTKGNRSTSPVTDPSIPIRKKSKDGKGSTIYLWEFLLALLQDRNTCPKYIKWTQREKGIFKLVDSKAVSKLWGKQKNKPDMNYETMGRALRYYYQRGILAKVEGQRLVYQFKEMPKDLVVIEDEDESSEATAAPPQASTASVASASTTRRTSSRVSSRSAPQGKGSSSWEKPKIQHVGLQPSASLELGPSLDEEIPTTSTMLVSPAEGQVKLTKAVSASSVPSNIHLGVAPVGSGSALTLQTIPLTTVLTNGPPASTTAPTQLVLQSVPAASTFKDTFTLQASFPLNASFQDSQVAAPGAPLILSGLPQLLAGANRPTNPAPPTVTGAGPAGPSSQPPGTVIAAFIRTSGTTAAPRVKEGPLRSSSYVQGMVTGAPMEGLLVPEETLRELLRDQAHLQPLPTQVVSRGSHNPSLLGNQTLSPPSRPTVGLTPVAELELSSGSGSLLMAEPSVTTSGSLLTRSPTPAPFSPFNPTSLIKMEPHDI
Chain of ETV5 (P41161 whole entry): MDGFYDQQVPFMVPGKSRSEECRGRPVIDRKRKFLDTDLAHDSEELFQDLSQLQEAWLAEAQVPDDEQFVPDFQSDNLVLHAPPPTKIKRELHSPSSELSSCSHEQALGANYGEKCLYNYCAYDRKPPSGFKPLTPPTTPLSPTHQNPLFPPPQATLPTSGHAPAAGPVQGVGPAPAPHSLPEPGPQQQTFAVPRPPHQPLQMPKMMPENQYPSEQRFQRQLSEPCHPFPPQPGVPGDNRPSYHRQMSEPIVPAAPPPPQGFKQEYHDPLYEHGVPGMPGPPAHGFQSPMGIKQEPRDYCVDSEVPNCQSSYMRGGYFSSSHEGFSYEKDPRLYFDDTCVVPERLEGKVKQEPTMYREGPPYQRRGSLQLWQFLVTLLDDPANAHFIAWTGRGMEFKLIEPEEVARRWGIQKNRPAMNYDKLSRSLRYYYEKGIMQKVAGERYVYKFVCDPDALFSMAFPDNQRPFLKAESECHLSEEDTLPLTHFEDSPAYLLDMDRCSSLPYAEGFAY

Sequence: TCCTGG
- binding signal (FLI1): 1.66 fold enrichment (6-mer frequency, TF over GST control)
- binding signal (ELK1): 1.47 fold enrichment (6-mer frequency, TF over GST control)
- binding signal (GABPA): 1.69 fold enrichment (6-mer frequency, TF over GST control)
- binding signal (ERG): 1.85 fold enrichment (6-mer frequency, TF over GST control)
- binding signal (ELF1): 1.69 fold enrichment (6-mer frequency, TF over GST control)
- binding signal (EHF): 1.66 fold enrichment (6-mer frequency, TF over GST control)
- binding signal (SPI1): 1.63 fold enrichment (6-mer frequency, TF over GST control)
- binding signal (SPIB): 1.74 fold enrichment (6-mer frequency, TF over GST control)
- binding signal (ELK3): 1.55 fold enrichment (6-mer frequency, TF over GST control)
- binding signal (FEV): 1.46 fold enrichment (6-mer frequency, TF over GST control)
- binding signal (ETV5): 1.68 fold enrichment (6-mer frequency, TF over GST control)
- binding signal (HSF1): 1.29 fold enrichment (6-mer frequency, TF over GST control)
- binding signal (SPIC): 1.54 fold enrichment (6-mer frequency, TF over GST control)
- binding signal (ELF4): 1.53 fold enrichment (6-mer frequency, TF over GST control)
- binding signal (ELK4): 1.38 fold enrichment (6-mer frequency, TF over GST control)
- binding signal (ETV2): 2.03 fold enrichment (6-mer frequency, TF over GST control)
- binding signal (ELF3): 1.17 fold enrichment (6-mer frequency, TF over GST control)
- binding signal (CRX): 1.27 fold enrichment (6-mer frequency, TF over GST control)
- binding signal (ETV1): 1.68 fold enrichment (6-mer frequency, TF over GST control)
